# Test results taken from article PMC6212790, “How bacterial xenogeneic silencer rok distinguishes foreign from self DNA in its resident genome”.
# In all, about 33,000 sequences were measured (“e-score”: median about -0.037, highest 2% from about 0.34 on). The sample holds the highest values, similar sequences and a random draw of the others, so the mix is not that of the screen.
# Target: T1, GST-Rok (full length) (Bacillus subtilis subsp. subtilis str. …, UniProt O34857 1-191)
# T1 sequence: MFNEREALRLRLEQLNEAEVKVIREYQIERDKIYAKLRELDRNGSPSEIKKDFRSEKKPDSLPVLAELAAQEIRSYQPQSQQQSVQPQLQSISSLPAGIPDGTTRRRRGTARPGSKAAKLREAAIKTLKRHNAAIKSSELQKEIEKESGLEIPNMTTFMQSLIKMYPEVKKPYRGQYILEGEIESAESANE
# Test: protein binding microarray; Rok is a gene silencer of Bacillus subtilis; high values mean tight binding
# Settings: protein: recombinant; tags: GST (pTH5325, pDEST15-Magic modified); dsDNA, one strand shown
# How it was run: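 Each has a 25-mer constant primer and a 35-mer variable part from a de Bruijn sequence of order 10, covering every non-palindromic 8-mer at least 32 times (palindromic 16). Preference for each 8-mer is given as a rank-based, unitless enrichment score (E-score). Its range runs from 0.5 (most favored) to −0.5 (most disfavored).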
row,Sequence,binding signal
1,ATGGTGAG,-0.0135 E-score
2,CAACTTAC,0.216 E-score
3,TAGTTATA,0.382 E-score
4,CGTGCGGA,-0.0584 E-score
5,CTTAATAC,0.18 E-score
6,TATACTAA,0.364 E-score
7,AAGTATAG,0.127 E-score
8,AGATTAAT,0.346 E-score
9,ATTAACTC,0.092 E-score
10,TCTATAAA,0.186 E-score
11,CCTCGATA,-0.188 E-score
12,AGTTAGAT,0.162 E-score
13,ATTTTGCC,0.0261 E-score
14,AAGTATAA,0.142 E-score
15,ACCGGCAG,-0.0541 E-score
16,ATTTACAG,0.24 E-score
17,GCTAGACA,0.0674 E-score
18,ATCTACCC,0.25 E-score
19,CAAATCTG,-0.00951 E-score
20,CAGTAACG,0.112 E-score
21,TATACAGA,0.342 E-score
22,ATGATATG,0.172 E-score

row,Sequence,binding signal
1,AACTACAG,0.337 E-score
2,AACATTAA,0.133 E-score
3,ATGAAGTC,-0.0225 E-score
4,CGATAGTC,-0.0533 E-score
5,ACATCTAC,0.272 E-score
6,AAAGACAA,0.02 E-score
7,ACTATATG,0.267 E-score
8,AACTACAC,0.335 E-score
9,ATAGTCTC,0.0365 E-score
10,ATACCGAG,0.116 E-score
11,ATCGGTCA,0.0381 E-score
12,ATATAAAA,0.288 E-score
13,ACTAGAAT,0.356 E-score
14,AGTAGTAT,0.405 E-score
15,AAGGTAGA,0.288 E-score
16,ATAGTAAA,0.397 E-score
17,ATATATAA,0.435 E-score
18,AGTCCAAA,-0.0624 E-score
19,ATGAGATC,0.0598 E-score
20,GAAGTCCC,-0.124 E-score
21,CAGCGTGA,-0.12 E-score
22,AATTTTAT,0.273 E-score

row,Sequence,binding signal
1,GTACATTA,0.262 E-score
2,ACTCGGTC,-0.0736 E-score
3,CCGTTTTA,0.0815 E-score
4,CAAGTTGC,-0.00109 E-score
5,CCCAGCGC,-0.157 E-score
6,ATTAACAG,0.0334 E-score
7,CTAGGAAC,-0.0546 E-score
8,GAAATCTA,0.345 E-score
9,ACAAATTG,-0.0361 E-score
10,ATAAATTG,0.336 E-score
11,AGCTAGAA,0.329 E-score
12,GGCTTTAC,0.00573 E-score
13,GTAATCCA,0.00713 E-score
14,TATATCGA,0.304 E-score
15,ATTGTACC,0.239 E-score
16,AATTACTA,0.434 E-score
17,AGCTACTA,0.291 E-score
18,CTACCTAC,0.346 E-score
19,GGTTACTA,0.163 E-score
20,CTCTATAC,0.033 E-score
21,ATAGCTAT,0.373 E-score
22,ATTTCTAA,0.303 E-score

row,Sequence,binding signal
1,GTATTGTA,0.238 E-score
2,AGTATTTC,0.332 E-score
3,CCACTAGC,-0.055 E-score
4,ACTAGTGG,0.00757 E-score
5,AAGGAGTC,-0.107 E-score
6,CTAATTAC,0.329 E-score
7,CCAGGAGC,-0.14 E-score
8,AATTACTG,0.191 E-score
9,CGTGGAGA,0.119 E-score
10,TCCCCAAA,-0.169 E-score
11,ATATATAT,0.471 E-score
12,CACATATG,0.266 E-score
13,ACATATAG,0.193 E-score
14,ATTAAGTA,0.347 E-score
15,CGTAGGTA,0.347 E-score
16,AAATATCC,0.127 E-score
17,AGACCAAT,-0.0485 E-score
18,TAAATAAA,0.231 E-score
19,AAATATTT,0.337 E-score
20,ATAGCCTC,-0.165 E-score
21,ATATACAC,0.339 E-score
22,AAATACAG,0.264 E-score
